From PubChem
IL1B secr inh: blocks inflammasome-driven IL-1 beta release. THP-1 LPS/ATP IL-1B secretion, AlphaLISA, 16 h; active compounds read low. activity change, % at 57.5 µM. hit rate 4.7% among 360,000. AID 743279; in the data active means activity change below about -50%; inconclusive means mostly about -30% to -49%
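THP-1 cells pretreated 1 hr with compounds (up to 57.5 uM final), then stimulated with LPS (250 ng/mL final) plus ATP (1.25 mM final); secreted IL-1B measured by AlphaLISA after 16 hr, decreased signal indicating inhibition.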
DT40 TDP1 no CPT: qHTS for Inhibitors of human tyrosyl-DNA phosphodiesterase 1 (TDP1): qHTS in cells in absence of CPT | DT40 Tdp1-/- hTDP1 cells, no CPT, ATP luminescence, 48 h | Potency, µM (titrated, usually from 46.2 µM), hits mostly inhibitors | hit rate 15% among 420,000 | AID 686978, 2013; further: nearly all actives have a fitted effect of over 55% in size
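Luminescent ATP content (CellTiter-Glo) served as the growth readout. Knockout chicken DT40 cells expressing human TDP1 were exposed to compounds without camptothecin for a minimum 48 hr at 37 °C.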
VP16 counter: counter-screen for ROR gamma inhibitors: Gal4-VP16 reporter; AID 2546; Potency, µM (doses to about 53.6 µM), usual class: inhibitors; Drosophila S2 Gal4-VP16 UAS-luciferase, luminescence, 20 h; hit rate 3.5% among 310,000;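 further: Gal4-VP16 expression switched on by copper sulfate through the metallothionein promoter; nearly all actives have a fitted effect of over 50% in size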
DT40 TDP1 CPT: DT40-hTDP1 cell growth loss with CPT; chicken DT40 Tdp1-/-;hTDP1 cells + 20 nM CPT, ATP luminescence, 48 h; Potency, µM (titrated, usually from 46.2 µM), usual class: inhibitors; hit rate 12% among 420,000; further: nearly all actives have a fitted effect of over 55% in size
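Chicken DT40 Tdp1-/- cells complemented with human TDP1, 400 cells/well, exposed to compounds plus 20 nM camptothecin for at least 48 h at 37 C; viability read as ATP content by CellTiter-Glo luminescence.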
RORg inh: inhibitors of mouse ROR gamma transcriptional activity; P51450; Drosophila S2 Gal4-RORgamma UAS-luciferase reporter, 20 h; Potency, µM (series often up to 53.6 µM), most hits filed as inhibitors; hit rate 5.4% among 310,000; AID 2551; further: nearly all actives have a fitted effect of over 60% in size
Target sequence (P51450 whole entry, looked up, the tested form may be a part): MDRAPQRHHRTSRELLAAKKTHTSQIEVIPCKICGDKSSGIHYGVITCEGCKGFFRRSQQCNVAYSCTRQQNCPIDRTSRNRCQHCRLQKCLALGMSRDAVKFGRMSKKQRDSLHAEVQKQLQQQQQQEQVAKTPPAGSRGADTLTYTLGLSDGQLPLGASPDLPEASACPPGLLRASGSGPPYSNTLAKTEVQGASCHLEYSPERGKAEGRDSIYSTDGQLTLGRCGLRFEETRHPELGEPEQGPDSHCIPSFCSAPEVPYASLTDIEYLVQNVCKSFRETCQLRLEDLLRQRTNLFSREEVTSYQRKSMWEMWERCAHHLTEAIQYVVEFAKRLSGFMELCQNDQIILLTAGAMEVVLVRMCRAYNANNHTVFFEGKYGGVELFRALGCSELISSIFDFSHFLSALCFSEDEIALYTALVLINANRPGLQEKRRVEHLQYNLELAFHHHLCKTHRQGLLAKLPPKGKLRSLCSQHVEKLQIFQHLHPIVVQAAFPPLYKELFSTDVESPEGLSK
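ROR gamma transcriptional activity was tracked as Gal4-UAS luciferase output in stably transfected Drosophila Schneider cells, with compound added 1 hr before 700 uM copper sulfate induction and a 20 hr ambient-temperature incubation.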
ELG1 DNA repair: ELG1-dependent DNA repair inhibition. Potency, µM (series often up to 46.1 µM), most hits filed as inhibitors. hit rate 2.3% among 330,000. HEK293T ELG1-luciferase reporter, luminescence, 16 h; DNA damage induced by 5-fluorouridine; further: nearly all actives have a fitted effect of over 55% in size
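HEK293T cells expressing luciferase-tagged ELG1 (2,000/well) received 5-Fluorouridine plus compound or DMSO for 16 hr at 37 °C. Luciferase was read by ONE-Glo luminescence after 30 min at room temperature.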
Hits are given with their value; - = inactive; ? = inconclusive; . = not tested or not shown; [ ] = dose if it differs, or a comment. Only some compounds are listed: those with a hit (about 21% of all), similar ones and a draw of the others. Unless noted, the call rests on the fitted dose curve; in most records, active means well fitted curve in the direction sought with a large enough effect; inconclusive means small, poorly fitted or top-dose-only effect, or another doubt; inactive means no such curve, though single readings can be large; an effect the other way counts as inactive or inconclusive.

SMILES | IL1B secr inh | DT40 TDP1 no CPT | VP16 counter | DT40 TDP1 CPT | RORg inh | ELG1 DNA repair
COCCN(C(=O)COC(=O)c1cccs1)c1c(N)n(Cc2ccccc2)c(=O)[nH]c1=O | - | - | - | - | - | -
CCCCc1c(C)nc2ccc(Br)cc2c1SCCC#N | . | . | - | . | ? | 18µM
Cc1cn(C2CC(N=[N+]=[N-])C(CO)O2)c(=O)[nH]c1=O (stereo unspecified) | . | ? | - | ? | - | .
COc1cc(-c2n[nH]c(=S)n2-c2cccc(C(F)(F)F)c2)cc(OC)c1OC | - | - | - | - | - | ?
Cc1cc(C)cc(OCC(=O)OCC(=O)N2CCc3ccccc32)c1 | - | - | . | - | . | -
Cc1cccc(C)c1NC(=O)C(c1ccccc1OC(F)(F)F)N1CCC(c2ccccc2)CC1 (stereo unspecified) | - | 16µM | . | ? | . | .
CC(C)c1ccc(S(=O)(=O)N2CCC(C(=O)N3CCN(c4cccc(Cl)c4)CC3)CC2)cc1 | - | ? | . | 25.9µM | . | .
O=c1[nH]c(-c2ccccc2F)nc2c1sc(=S)n2Cc1ccccc1 | - | ? | - | ? | ? | -
C1=C[C@H]2CC[C@@H]1N(c1ccccc1)O2 | - | - | . | - | . | -
Cc1ccc2c(c1)=N/C(=N\c1[nH]c(O)c3ccccc13)N=2 | -102 | 3.7µM | . | 4.1µM | . | .
CN1CCN(C(=O)c2ccc(-c3cnn(C)c3)c3ccoc23)CC1 | - | - | . | - | . | .
O=C(COc1cccc(C(F)(F)F)c1)Nc1ccc(S(=O)(=O)N2CCCCC2)cc1 | ? | 25.9µM | . | ? | . | -
Cc1cccc(-n2cc[nH]c2=S)c1 | - | - | ? | - | 7.9µM | -
O=C1C=C(NCCN2CCOCC2)C(=O)c2cnccc21 | . | . | ? | . | 10µM | 4.1µM
CC(=O)c1cccc(-n2nnnc2SCC(=O)Nc2ccccc2N2CCCCC2)c1 | - | 23µM | - | ? | - | ?
COc1ccc(Nc2cnn(-c3nc4ccccc4s3)c(=O)c2Cl)cc1 | -81 | 4.1µM | ? | 2.1µM | -[10 µM] | ?
COc1ccccc1N1CCN(Cc2ccc(Br)o2)CC1 | - | - | 20µM | - | - | -
Cc1nc(SCC(=O)Nc2ccccc2F)[nH]c(=O)c1Cc1ccccc1 | . | ? | . | - | . | .
O=S1(=O)C2CC3C=CC2(CN1Cc1cccc(F)c1)O3 (stereo unspecified) | . | . | - | . | - | .
CC(=O)Nc1ccc(S(=O)(=O)O)c2cc(S(=O)(=O)O)c(N=Nc3ccc(N=Nc4ccc(S(=O)(=O)O)cc4)c4ccc(S(=O)(=O)O)cc34)c(O)c12 | . | 13µM | . | 8.9µM | . | .
CCCCc1c(O)nc(SCC(=O)Nc2ccc(OC)cc2)n(-c2ccc(C)c(C)c2)c1=O | - | - | . | - | . | .
CCc1ccc(NC(=O)C(NS(=O)(=O)c2cccc3nsnc23)c2ccccc2)cc1 (stereo unspecified) | - | 25.9µM | - | ? | ? | -
CN(C)c1ccc(C(=S)NCc2ccco2)cc1 | - | ? | 7.9µM | ? | 4µM | ?
CCCn1c(N)c(C(=O)CSc2nnc(Cc3ccccc3)o2)c(=O)n(C)c1=O | - | 23µM | ? | ? | ? | 5.8µM
Cc1cc(NC(=O)OC(C)(C)C)c(-n2nnnc2C(C(=O)c2ccc3c(c2)OCO3)N2CCN(c3ccccn3)CC2)cc1C (stereo unspecified) | - | 16µM | . | 23µM | . | .
SMILES | IL1B secr inh | DT40 TDP1 no CPT | VP16 counter | DT40 TDP1 CPT | RORg inh | ELG1 DNA repair
CCCC[C@@H]1C[C@H]1C(NC(=O)c1ccccc1)c1ccc(C(F)(F)F)cc1 (stereo partly specified) | . | . | ? | . | 16µM | .
N#CCSc1nnc(COc2cccc3ccccc23)n1-c1cccc(Cl)c1 | ? | 21µM | ? | ? | -[10 µM] | ?
Cc1ccc(-c2nnc(N3CCCCCC3)c3ccccc23)cc1 | . | 16µM | ? | ? | ? | -
O=C(N/N=C1/C[C@@H](O)[C@@H](O)[C@@H]2[C@@H]3C(=O)N(Cc4ccccc4)C(=O)[C@H]3CC[C@@H]12)OCc1ccccc1 | . | . | -[10 µM] | . | -[10 µM] | .
C#CCOCCOCCOCCNc1nc(N2CCN(C(=O)CCCCCCCCCCNC(=O)[C@@H](CCC(=O)O)n3cc(CCCCCN)nn3)CC2)nc(N2CCN(C(=O)CCCCCCCCCCNC(=O)[C@H](CCCCN)n3cc(C[C@@H](C)CC)nn3)CC2)n1 | ? | ? | . | ? | . | 3.16µM
O=C(OCC(=O)N1CCOCC1)c1cc(=O)[nH]c2ccccc12 | - | - | . | - | . | ?
CC(C)(C)C(=O)NC(=S)Nc1ccccn1 | - | - | ? | - | 13µM | ?
CC(C)C(=O)Nc1nc2c(ncn2C2CC(O)C(CO)O2)c(=O)[nH]1 (stereo unspecified) | - | ? | - | - | - | -
COc1ccc(NC(=O)NCCCN2CCC(Cc3ccccc3)CC2)cc1 | ? | ? | - | ? | - | -
CCCCC1(c2ccc(F)cc2)NC(=O)N(CC(=O)Nc2ccc(N3CCOCC3)cc2)C1=O (stereo unspecified) | - | - | . | - | . | -
CC[C@]12c3[nH]c4ccccc4c3CCN1C(=O)C(CC(=O)NC/C=C(\C)CCC=C(C)C)C[C@@H]2C(=O)N1CCN(C(=O)C2CC2)CC1 (stereo partly specified) | ? | 15µM | . | 21µM | . | -
CCOc1ccccc1C1C(C(=O)OC)=C(N)OC2=C1C(=O)CCC2 (stereo unspecified) | - | - | - | - | - | -
CO/N=C1/[C@H]2O[C@@H]2[C@@H](O)[C@H]2[C@H]1CCn1c(=O)n(-c3ccccc3)c(=O)n12 | . | . | -[10 µM] | . | -[10 µM] | .
COc1ccc(NC(=O)NCCN2CCN(c3cc(OC)ccc3OC)CC2)cc1 | - | - | - | - | - | -
CCCCCC(=O)N1C[C@H](O)[C@@H](n2cc(COC(=O)c3ccccc3)nn2)C[C@@H]1c1ccc(OC)cc1 | - | - | . | - | . | .
CC(C)Nc1nc(-c2ccccn2)nc(-c2ccccc2)c1C#N | - | ? | ? | ? | 2.5µM | ?
CC[C@]12c3[nH]c4cc(-c5ccco5)ccc4c3CCN1C(=O)[C@@H](CC(=O)NCCCn1ccnc1)C[C@@H]2C(=O)N1CCN(C(=O)C2CC2)CC1 | - | - | . | - | . | -
COc1ccc([C@@]23Oc4cc(OC)cc(OC)c4[C@]2(O)[C@H](O)[C@H](C(=O)N(C)C)[C@H]3c2ccccc2)cc1 | - | 0.0092µM | . | 0.0073µM | . | .
O=C(O)CCCN1C(=O)/C(=C/c2ccncc2)SC1=S | -80 | ? | 10µM | ? | 8.9µM | ?
C1CCCCCC2(CCCCC1)OCC(CN1CCOCC1)O2 (stereo unspecified) | - | 23.1µM | - | ? | - | -
COc1ccc(Cn2ccc3nc(C)c(C(=O)N4CCN(c5ccccc5OC)CC4)cc3c2=O)cc1 | . | 23µM | . | ? | . | .
COC(=O)c1c(NC(NC(=O)C(C)C)C(Cl)(Cl)Cl)sc2c1CCC2 (stereo unspecified) | - | 13µM | - | 16µM | ? | -
CCCc1c(C(=O)N/N=C/c2ccoc2)nnn1-c1nonc1N | - | - | . | - | . | .
CCCc1nc2oc3ccccc3c(=O)c2c(=O)n1CCCOC | - | - | - | - | - | -
